M1 agonist: M1 muscarinic receptor agonists, primary screen, CHO-M1 cells, Fluo-4 calcium, agonist mode | Muscarinic acetylcholine receptor M1 | Fluo-4 calcium fluorescence; hits give high values | B-score at 10 µM | actives 3% (n = 64,000);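 active = fluorescence rise, raw or as B-score row- and column-corrected plate score, outside the 99.7% band of its plate's samples, either direction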
M1 antag: antagonists of rat M1 muscarinic receptor. B-score at 10 µM. AID 628, 2007. actives 3.4% (n = 64,000). Muscarinic acetylcholine receptor M1 (Rattus norvegicus), P08482. CHO-M1 cells, Fluo-4 calcium, ACh EC80 antagonist mode; hits give low values;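 active = calcium fluorescence response, raw or row-and-column corrected B-score, differing from the plate sample mean either way at a set confidence level, mostly lower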
FXIIa mix inh: human factor XIIa inhibitors, primary screen, biochemical, pooled compound mixtures, fluorogenic substrate | inhibition, % at 5 µM | actives 0.2% (n = 62,000) | purified FXIIa
D1 allo mod: D1 CRE-luciferase signal change, two-sided – cell-based, HEK293 D1, dopamine EC30, D1 allosteric modulator project, primary screen | dopamine EC30 potentiation; actives deviate in either direction | AID 641, 2007 | actives 5.9% (n = 58,000) | B-score at 10 µM;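 active = luminescence count or its row- and column-corrected plate score outside the 99.7% band of the plate's sample wells, on either side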
FXIa mix inh: FXIa protease inhibitors in compound pools, primary screen, biochemical, 10-compound mixtures. inhibition, % at 5 µM. Coagulation factor XI (Homo sapiens), P03951. AID 680, 2007. purified FXIa, fluorogenic substrate, pooled mixtures. actives 0.19% (n = 62,000);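 also: each value is inhibition by a whole ten-compound pool holding the compound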
hDAT+cocaine: changed hDAT dopamine uptake under cocaine IC80, either direction, primary screen, cocaine antagonist project, cell-based, LLC-PK1 hDAT, [14C]-dopamine uptake, MLSMR | actives 1.3% (n = 110,000) | B-score at 10 µM | LLC-PK1 hDAT cells, [14C]-dopamine uptake with cocaine IC80; actives deviate in either direction | AID 449768, 2010;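 active = Z score or B-score, a plate-position-corrected score, falls beyond the plate's 99.7% confidence bounds, in either direction; inactive = both scores lie inside the 99.7% bounds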
M1 ag confirm: rat M1 muscarinic receptor agonists, confirmation, CHO-M1 cells, Fluo-4 calcium, duplicate retest; shares compounds with M1 agonist; Fluo-4 calcium fluorescence, agonist mode; actives lie on both sides; fluorescence change (max-min) at 10 µM; actives 19% (n = 1,700);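 active = fluorescence change differs from the solvent-only DMSO control mean at a set confidence level in both duplicate runs; inconclusive = differs from solvent-only control mean in just one of two runs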;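 also: an EC20 dose of acetylcholine follows compound addition during the same imaging run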
M4 agonist ctr: agonist activity at rat M4 receptor, confirmation, counter-screen for M1 allosteric modulator project, cell-based, agonist mode. shares compounds with M1 agonist. AID 1741, 2009. actives 9% (n = 1,700). fluorescence change (max-min) at 10 µM. CHO M4/Gqi5 cells, Fluo-4 calcium fluorescence; actives lie on both sides;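 active = fluorescence change differing from the plate's solvent-only control wells at 99.7% confidence in both duplicates, whether higher or lower; inconclusive = differs from solvent controls in only one of two duplicates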
A number is an active result; - = inactive; ? = inconclusive; . = no result given. Compounds with a hit are over-represented: about 7.4% of the library has one in this group of screens. Rule as the data show it, unless noted: active = inhibition above about 20% (passing the limit was not always enough); inactive = the rest.

SMILES	M1 agonist	M1 antag	FXIIa mix inh	D1 allo mod	FXIa mix inh	hDAT+cocaine	M1 ag confirm	M4 agonist ctr
CCc1ccccc1NC(=O)CSc1ncn[nH]1	-	-	-	-	-	-	.	.
O=C(NC1C2CC3CC(C2)CC1C3)C1CC1 (configuration not stated)	-	-	-	-	-	-	.	.
CCOC(=O)C1CCN(S(=O)(=O)c2ccc(OC)c(OC)c2)CC1	.	.	.	.	.	-	.	.
COc1ccccc1-c1nn2c(-c3ccco3)nnc2s1	-	-	.	.	.	-	.	.
CCOC(=O)C1CCCN(CCC(=O)Nc2ccc(F)c(F)c2)C1 (configuration not stated)	5.8	-	-	-	-	-	-	-
COCCOC(=O)C1=C(C)NC(=O)NC1c1cn(-c2ccccc2)nc1-c1cccs1 (configuration not stated)	11	-2.1	-	.	-	-	?	-
CC(C)C(C(=O)NCc1ccco1)N(C(=O)CNS(=O)(=O)c1ccccc1)C1CCCC1 (configuration not stated)	-	-	-	-	-	-	.	.
O=C(Nc1nc(COc2ccccc2)cs1)C12CC3CC(CC(C3)C1)C2	.	.	.	.	.	-	.	.
Cc1nn(Cc2ccc(F)cc2)c(C)c1NC(=O)c1noc2c1CCCCC2	5.9	-	-	-	-	-	-	-
Cc1cc(NC(=O)C2CCN(S(=O)(=O)Cc3ccccc3)CC2)ccc1-n1cnnn1	-	-	-	-	-	-	.	.
CN1C(=O)C(O)(CC(=O)c2ccccn2)c2cc(Br)ccc21 (configuration not stated)	-2.7	-	-	.	-	-	?	-
CCC(C)c1ccc(O)c(NC(=O)c2ncn[nH]2)c1 (configuration not stated)	12	-	-	-	-	-	-24	-
CCN(CC)CCCNc1nc(-c2ccccc2)nc2ccccc12	.	.	.	.	.	-	.	.
O=S(=O)(c1ccc2c(c1)OCO2)N1CCN(c2nnnn2-c2ccccc2)CC1	-	-	-	-	-	-	.	.
O=C(CN1C(=O)C2CCc3[nH]c4ccccc4c3C2C1=O)N1CCCC1 (configuration not stated)	-	-	-	.	-	-	.	.
N#CC(C(=O)NCc1ccccc1)c1nc2ccccc2nc1N1CCCC1 (configuration not stated)	177	-17	-	-	-	-	1394	794
CCOC(=O)CSC1=C(C#N)C(c2ccc(Cl)cc2)CC(=O)N1 (configuration not stated)	3	-	-	-	-	-	-	?
COc1ccc2c(c1)[nH]c1c(=O)n(CCN3CCCC3)cnc12	2.2	-	-	-	-	-	?	-
CCCn1c(=S)[nH]c2cc(C(=O)N3CCCC(C(=O)OCC)C3)ccc2c1=O (configuration not stated)	3.3	-	-	-	-	-	-	?
CC(=O)NC1(C2CCCCC2=O)CCCCC1 (configuration not stated)	3.6	-	-	-	-	-	-	-
COc1ccc(NC(=O)COC(=O)C23CCC(=O)N2c2ccccc2S3)cc1 (configuration not stated)	.	.	.	.	.	-	.	.
CCCn1nc(C(=O)Nc2cccc(C(=O)OC)c2)c2ccccc2c1=O	5.7	-	-	-	-	-	-	-
Cc1ccc(NC(=O)CC2C(=O)NC3CCCCC3N2C(=O)c2ccc(F)cc2)cc1C (configuration not stated)	-	-	-	-	-	-	.	.
O=c1c(-c2ccccc2)[n+]([O-])c2ccccc2n1O	9.3	-	-	-	-	-	-	-
